We go through 5 compounds from PubChem BioAssay.

The nature of assay [1]: small molecules captured by biotinylated probe aFSTL3 – biochemical, small-molecule microarray, fluorescence 635/667, stem cell growth factor project, primary screen (AID 1064).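 Note: measures binding of the biotinylated anti-FSTL3 antibody to printed compounds.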 Conditions: higher = more signal.
Assay [2] in a line: binders from COS7 lysate, DM2A8 probe, primary screen, torsin A project, cell lysate, small-molecule microarray, fluorescence 635/667 (AID 1065). Conditions: higher = more signal, COS7 lysate expressing mutant human TOR1A.
Assay [3] is described as follows: small molecules captured by biotinylated probe aFGF2 – biochemical, small-molecule microarray, fluorescence 635/667, stem cell growth factor project, primary screen (AID 1067).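 Note: measures binding of biotinylated aFGF2 protein to printed compounds on slides; z-score merges feature fluorescence and signal-to-noise across triplicate slides.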 Conditions: higher = more signal.
Assay [4] is described as follows: small molecules captured by biotinylated probe aFGF10 – biochemical, small-molecule microarray, fluorescence 635/667, stem cell growth factor project, primary screen (AID 1071).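 Note: score merges 667 nm spot intensity and signal to noise from triplicate slides.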 Conditions: higher = more signal.
Assay [5] concerns the target Neurogenic locus notch homolog protein 2 (Homo sapiens) (UniProt Q04721). The experiment in a line: small molecules binding Notch2 protein – biochemical, small-molecule microarray, 635 nm fluorescence, stem cell growth factors, primary screen (AID 1073). Conditions: higher = more signal.
The target of assay [6] is Pro-neuregulin-1, membrane-bound isoform (Homo sapiens) (UniProt Q02297). The experiment in a line: small molecules binding neuregulin-1 protein – biochemical, small-molecule microarray, fluorescence 635/667, psychiatric disease protein project, primary screen (AID 1075).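 Note: score combines 667 nm spot fluorescence with signal to noise.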 Conditions: NRG1 binding, 635 nm fluorescence, higher = more signal.
Sequence of Pro-neuregulin-1, membrane-bound isoform (Homo sapiens) (Q02297 whole entry, looked up, the tested form may be a part, canonical isoform): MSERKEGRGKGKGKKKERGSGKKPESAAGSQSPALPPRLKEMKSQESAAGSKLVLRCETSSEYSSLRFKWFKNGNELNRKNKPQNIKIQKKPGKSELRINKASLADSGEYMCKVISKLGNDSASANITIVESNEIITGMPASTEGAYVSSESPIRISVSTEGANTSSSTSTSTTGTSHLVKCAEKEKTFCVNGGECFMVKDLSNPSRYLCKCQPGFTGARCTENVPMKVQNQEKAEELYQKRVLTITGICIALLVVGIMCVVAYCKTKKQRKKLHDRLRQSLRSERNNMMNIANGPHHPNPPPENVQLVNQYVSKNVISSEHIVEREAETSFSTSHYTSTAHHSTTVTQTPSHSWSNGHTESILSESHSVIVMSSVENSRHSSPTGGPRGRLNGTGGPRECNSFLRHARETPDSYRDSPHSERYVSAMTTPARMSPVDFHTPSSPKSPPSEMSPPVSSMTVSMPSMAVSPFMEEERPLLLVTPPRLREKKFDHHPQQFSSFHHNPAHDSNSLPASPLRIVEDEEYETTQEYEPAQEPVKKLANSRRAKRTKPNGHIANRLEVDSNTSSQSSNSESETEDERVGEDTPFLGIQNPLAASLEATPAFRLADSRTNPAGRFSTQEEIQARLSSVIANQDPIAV
For assay [7], the system named is Neuregulin-1 EGF-like domain. The experiment in a line: small molecules binding NRG1 EGF domain – biochemical, small-molecule microarray, 635 nm fluorescence, primary screen (AID 1081).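 Note: binding of the protein to compounds printed on small-molecule microarray slides.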 Conditions: higher = more signal.
The nature of assay [8]: FRG1 expression reporter modulators in myotubes – cell-based, C2C12 myotubes, firefly/Renilla luciferase, luminescence, FRG1 inhibition for FSHD, primary screen (AID 1084). Conditions: FRG1 promoter luciferase, higher = more signal, called active from +8 up or from −8 down.
Assay [9] can be described thus: small molecules captured by biotinylated probe aFST – biochemical, small-molecule microarray, fluorescence 635/667, stem cell growth factor project, primary screen (AID 1086).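 Note: score merges 667 nm fluorescence with signal-to-noise of each printed compound spot.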 Conditions: higher = more signal.
Assay [10] can be described thus: binders of probe aHhip on microarray, primary screen, stem cell growth factor project, biochemical, small-molecule microarray, fluorescence 635/667 (AID 1087).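 Note: score merges spot fluorescence at 667nm with spot signal to noise ratio.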 Conditions: higher = more signal.
For assay [11], the system named is PRMT1 (protein arginine N-methyltransferase 1). The experiment in a line: small molecules binding arginine methyltransferase PRMT1 – biochemical, small-molecule microarray, 635 nm fluorescence, primary screen (AID 1088).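 Note: binding of Prmt1 protein to compounds spotted on small-molecule microarray slides.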 Conditions: higher = more signal.
Assay [12] can be described thus: growth effects on S. cerevisiae YJM789 – YJM789 clinical isolate, OD600, 24 h, basal, primary screen (AID 1089).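 Note: growth of clinical yeast isolate S. cerevisiae YJM 789 seeded 1000 cells per well; test concentration not given here.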 Conditions: higher = more signal, called active from +8 up or from −8 down.
Assay [13] is described as follows: S. pombe growth modifiers, basal conditions – strain 972, OD600, 24 h, no modulator, primary screen (AID 1090).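 Note: basal condition with compound alone and no growth modifier present; test concentration not given here.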 Conditions: S. pombe 972 growth, higher = more signal, called active from +8 up or from −8 down.
Assay [14] is described as follows: budding yeast growth modifiers under rapamycin – strain BY4716, OD600, 96 h, primary screen (AID 1091). Note: test concentration not given here. Conditions: S. cerevisiae BY4716 + rapamycin, higher = more signal, called active from +8 up or from −8 down.
The target of assay [15] is Torsin-1A-interacting protein 2 (Homo sapiens) (UniProt Q8NFQ8). The experiment in a line: small molecules binding lysate-expressed LULL1 – cell lysate, human LULL1 lysate, 635/667 nm fluorescence, primary screen (AID 1092).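 Note: probe is lysate of COS7 cells overexpressing human LULL1; score merges per-feature 667 nm fluorescence with signal-to-noise.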 Conditions: small-molecule microarray, hLULL1 lysate binding, 635 nm fluorescence; higher = more signal.
Sequence of Torsin-1A-interacting protein 2 (Homo sapiens) (Q8NFQ8 whole entry, looked up): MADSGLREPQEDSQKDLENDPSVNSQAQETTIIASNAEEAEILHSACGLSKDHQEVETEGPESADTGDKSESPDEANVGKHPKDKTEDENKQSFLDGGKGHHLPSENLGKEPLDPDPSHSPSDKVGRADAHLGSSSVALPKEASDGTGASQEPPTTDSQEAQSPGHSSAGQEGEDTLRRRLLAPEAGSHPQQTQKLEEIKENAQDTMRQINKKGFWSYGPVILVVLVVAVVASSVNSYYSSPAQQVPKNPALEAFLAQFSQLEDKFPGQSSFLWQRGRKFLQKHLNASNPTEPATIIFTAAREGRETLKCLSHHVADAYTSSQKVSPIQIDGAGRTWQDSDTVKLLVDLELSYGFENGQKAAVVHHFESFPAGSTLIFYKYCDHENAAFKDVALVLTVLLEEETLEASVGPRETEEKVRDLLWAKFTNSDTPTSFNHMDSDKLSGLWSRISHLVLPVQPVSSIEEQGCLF
A short description of assay [16]: optical density change of DRC41 E. coli – strain DRC41, OD650, 24 h, E. coli filamentation project, primary screen (AID 1093).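 Note: MC1000 strain lacking acrAB efflux and sulA so SOS filamentation is blocked; test concentration not given here.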 Conditions: E. coli DRC41 growth, higher = more signal, called active from +8 up or from −8 down.
Assay [17] is described as follows: probe aLefty2 binding to arrayed compounds – biochemical, biotinylated probe, 635/667 nm fluorescence, primary screen (AID 1094).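 Note: score merges spot fluorescence near 667 nm with spot signal-to-noise ratio.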 Conditions: small-molecule microarray, higher = more signal.
Assay [18] has as its system Noggin (protein binding on small-molecule microarray). The experiment in a line: small molecules binding Noggin protein – biochemical, 635/667 nm fluorescence, primary screen (AID 1095).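 Note: score merges 667 nm feature fluorescence with signal to noise over triplicate slides.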 Conditions: 635 nm fluorescence, higher = more signal.
The target in assay [19] is Neurogenic locus notch homolog protein 3 (Homo sapiens) (UniProt Q9UM47). The experiment in a line: small molecules binding NOTCH3 protein – biochemical, 635/667 nm fluorescence, primary screen (AID 1096). Conditions: small-molecule microarray, 635 nm fluorescence, higher = more signal.
Assay [20] is described as follows: probe aEGFR binding to arrayed compounds – biochemical, biotinylated probe, 635/667 nm fluorescence, primary screen (AID 1097).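 Note: probe is a biotinylated anti-EGFR antibody binding compounds printed on slides; score combines fluorescence near 667 nm and signal to noise of each spot.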 Conditions: small-molecule microarray, higher = more signal.

Calls of active or inactive are those of the source.

Sequence of Neurogenic locus notch homolog protein 2 (Homo sapiens) (Q04721 whole entry, looked up, canonical isoform): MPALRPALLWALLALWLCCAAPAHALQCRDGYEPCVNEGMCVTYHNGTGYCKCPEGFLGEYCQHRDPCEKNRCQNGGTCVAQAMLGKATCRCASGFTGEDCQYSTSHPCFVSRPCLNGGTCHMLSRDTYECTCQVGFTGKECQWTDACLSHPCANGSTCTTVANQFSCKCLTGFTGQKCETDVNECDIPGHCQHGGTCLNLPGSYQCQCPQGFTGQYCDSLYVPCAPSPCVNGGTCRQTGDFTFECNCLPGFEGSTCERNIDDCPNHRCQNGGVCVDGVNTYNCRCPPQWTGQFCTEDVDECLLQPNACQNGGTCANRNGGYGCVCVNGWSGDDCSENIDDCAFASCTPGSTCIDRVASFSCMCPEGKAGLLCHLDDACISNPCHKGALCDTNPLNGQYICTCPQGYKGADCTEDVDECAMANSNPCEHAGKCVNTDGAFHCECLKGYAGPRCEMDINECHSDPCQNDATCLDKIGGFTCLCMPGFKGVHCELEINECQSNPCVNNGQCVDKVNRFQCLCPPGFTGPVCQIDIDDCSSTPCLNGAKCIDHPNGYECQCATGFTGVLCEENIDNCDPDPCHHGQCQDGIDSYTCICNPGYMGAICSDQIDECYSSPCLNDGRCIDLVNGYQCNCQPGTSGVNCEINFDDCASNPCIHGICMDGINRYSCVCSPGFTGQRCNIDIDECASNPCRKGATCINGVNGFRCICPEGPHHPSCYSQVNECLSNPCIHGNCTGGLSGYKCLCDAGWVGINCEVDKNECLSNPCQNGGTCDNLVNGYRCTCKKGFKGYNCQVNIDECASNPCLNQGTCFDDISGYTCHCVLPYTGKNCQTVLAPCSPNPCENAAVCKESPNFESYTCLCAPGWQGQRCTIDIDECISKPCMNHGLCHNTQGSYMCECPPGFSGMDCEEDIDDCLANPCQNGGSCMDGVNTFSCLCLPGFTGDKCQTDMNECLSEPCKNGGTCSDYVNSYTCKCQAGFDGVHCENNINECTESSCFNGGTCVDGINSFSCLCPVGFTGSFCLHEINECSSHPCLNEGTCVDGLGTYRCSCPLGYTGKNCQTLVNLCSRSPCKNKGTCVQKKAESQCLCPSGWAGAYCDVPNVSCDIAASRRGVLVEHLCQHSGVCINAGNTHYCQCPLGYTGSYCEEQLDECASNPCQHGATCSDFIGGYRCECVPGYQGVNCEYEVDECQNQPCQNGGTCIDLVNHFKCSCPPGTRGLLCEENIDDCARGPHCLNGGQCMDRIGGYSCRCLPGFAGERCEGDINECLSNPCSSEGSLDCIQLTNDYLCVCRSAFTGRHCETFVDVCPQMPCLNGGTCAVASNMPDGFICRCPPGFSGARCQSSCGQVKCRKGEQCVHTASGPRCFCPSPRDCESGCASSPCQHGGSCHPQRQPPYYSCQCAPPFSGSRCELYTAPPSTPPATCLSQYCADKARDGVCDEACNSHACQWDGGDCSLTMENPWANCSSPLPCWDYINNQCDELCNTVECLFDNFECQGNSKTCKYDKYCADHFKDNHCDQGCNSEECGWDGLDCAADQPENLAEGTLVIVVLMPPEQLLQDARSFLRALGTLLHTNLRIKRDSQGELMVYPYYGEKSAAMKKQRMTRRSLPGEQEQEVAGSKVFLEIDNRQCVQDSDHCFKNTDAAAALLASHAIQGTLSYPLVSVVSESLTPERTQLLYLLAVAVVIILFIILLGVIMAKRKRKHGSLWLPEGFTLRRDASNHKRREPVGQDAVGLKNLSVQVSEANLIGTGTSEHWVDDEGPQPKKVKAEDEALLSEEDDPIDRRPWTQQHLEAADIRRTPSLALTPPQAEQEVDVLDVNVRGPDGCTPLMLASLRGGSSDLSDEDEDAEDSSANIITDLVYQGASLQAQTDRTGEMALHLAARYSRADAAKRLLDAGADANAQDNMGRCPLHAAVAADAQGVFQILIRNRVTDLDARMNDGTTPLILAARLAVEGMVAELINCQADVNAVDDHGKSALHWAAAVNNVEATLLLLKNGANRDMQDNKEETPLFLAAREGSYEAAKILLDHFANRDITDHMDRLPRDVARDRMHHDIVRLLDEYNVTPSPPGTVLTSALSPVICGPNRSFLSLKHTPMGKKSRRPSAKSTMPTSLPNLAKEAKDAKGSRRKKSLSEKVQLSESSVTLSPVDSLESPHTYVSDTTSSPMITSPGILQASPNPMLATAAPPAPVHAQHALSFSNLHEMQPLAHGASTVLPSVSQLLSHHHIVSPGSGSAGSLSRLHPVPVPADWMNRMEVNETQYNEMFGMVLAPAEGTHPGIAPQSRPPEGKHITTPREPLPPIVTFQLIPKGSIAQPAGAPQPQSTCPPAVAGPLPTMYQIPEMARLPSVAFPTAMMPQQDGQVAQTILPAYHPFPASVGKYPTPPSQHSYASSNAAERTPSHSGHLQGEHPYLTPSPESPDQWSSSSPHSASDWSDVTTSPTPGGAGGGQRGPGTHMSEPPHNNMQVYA

In the case of `O=C1OCCC/C=C\[C@H]2OC34C=CCN(CCN5CCOCC5)C(=O)[C@H]3N(CCCCCO)C(=O)[C@@H]4C12` (stereo not given in full), the composite z-score in assay [1] is -0.0623; in assay [2], -0.658; in assay [3] it was -0.174; in [4], -0.156; in [5] it was -0.822; in assay [6], -0.179. In addition, the composite z-score in assay [7] was 0.65; in [9], -0.676; in assay [10], -0.226; in [11] it was -0.706; in [15] it was -0.701; in assay [17], -0.221. Moreover, the figures for the composite z-score in assay [18], in assay [19] and in [20] were -0.987, 0.0233 and -0.281, respectively. The z-score is 1.48 (inactive) in [8]; -0.114 (inactive) in assay [12]; -0.359 (inactive) in assay [13]; -0.824 (inactive) in [14]; -0.763 (inactive) in assay [16].

With `CCCC=C(CCC)[C@@H](NC(=O)c1ccccc1)c1ccccc1`, the composite z-score in assay [1] was 0.969; in assay [2] it was -0.239; in [3], -0.0392; in [4], -0.41; in assay [5], -0.028; in assay [6], -0.806. The composite z-score was -0.943 in assay [7]; 0.636 in [9]; 0.304 in assay [10]; -0.732 in assay [11]; 0.446 in [15]; -0.0446 in assay [17]. Further, the composite z-score in assay [18] is -0.96; in assay [19], -0.177; in [20], -0.0828. Moreover, the z-score in assay [8] was -0.788 (inactive); in assay [12], 0.0874 (inactive); in assay [13], -0.272 (inactive); in assay [14], 0.912 (inactive); in assay [16] it was -0.494 (inactive).

Regarding `CSCC[C@@H]1NC(=O)CC=C[C@@H](C)COC(=O)[C@H](CCSC)NC(=O)CC=C[C@@H](C)COC1=O`, the composite z-score in assay [1] is -0.678; in assay [2], 1.31; in [3], -0.127; in [4], 0.0086; in [5], -0.121; in assay [6] it was -0.283. Besides, the composite z-score is -0.26 in [7]; -0.15 in [9]; 0.0578 in assay [10]; -0.153 in [11]; -0.452 in [15]; -0.137 in [17]. In addition, the composite z-score in assay [18] is 0.877; in [19], -0.35; in assay [20], -0.128. Also, the z-score in assay [8] was -0.889 (inactive); in assay [12], -0.981 (inactive); in assay [13], -1.12 (inactive); in assay [14], -1.03 (inactive); in assay [16] it was -0.566 (inactive).

With `CCCC=C(CCC)[C@@H](NS(=O)(=O)c1ccc(C(F)(F)F)cc1)c1ccc(-c2ccccc2)cc1`, the composite z-score was found to be 0.357 in [1]; 0.0864 in assay [2]; 0.0407 in assay [3]; 0.309 in assay [4]; 1.5 in assay [5]; 0.801 in assay [6]. In addition, the composite z-score in [7] stood at 1.02; in assay [9] it was 1.38; in assay [10], 2.14; in assay [11], 1.09; in assay [15], 3; in assay [17], 0.0491. For the same compound, the composite z-score in [18] was 0.77; in assay [19], 0.762; in assay [20], -0.013. Moreover, the z-score in assay [8] was -0.001 (inactive); in assay [12], 0.251 (inactive); in [13], -3.21 (inactive); in [14] it was -0.1 (inactive); in assay [16] it was -0.39 (inactive).

`CO[C@@H]1COC(=O)[C@H](C)NC(=O)CC=C[C@@H](C)[C@H](NS(=O)(=O)c2ccc(C)cc2)COC(=O)CC=C[C@@H]1C`: the composite z-score in assay [1] is -0.402; in assay [2], -0.0613; in [3], -0.0891; in [4], 0.117; in assay [5], 0.156; in assay [6], -0.32. Moreover, the composite z-score is -0.144 in [7]; -0.181 in assay [9]; -0.388 in assay [10]; -0.844 in [11]; -0.382 in assay [15]; -0.207 in [17]. Also, the composite z-score in assay [18] is -0.0396; in [19], -0.693; in [20] it was -0.211. The z-score in assay [8] is -0.364 (inactive); in assay [12], 0.79 (inactive); in assay [13], -0.0181 (inactive); in assay [14], 0.256 (inactive); in assay [16] it was 0.452 (inactive).
